# Screens as filed in PubChem BioAssay.
# Shown are actives, neighbours in structure and some others; about 22% of the full set was active somewhere.
# LmPK inh: LmPK (Leishmania mexicana) enzyme inhibition. Q27686. purified LmPK, Kinase-Glo ATP luminescence, 1 h. Potency, µM (doses to about 57.5 µM), inactives show at the highest dose activity change, negative = inhibition, usual class: inhibitors. 290,000 tested, 0.37% active. AID 1721; also: potency is read from the fitted curve at half-maximal effect; % is scaled to controls: 0 for no effect and ±100 for the full control effect
# Target sequence (Q27686 whole entry, looked up): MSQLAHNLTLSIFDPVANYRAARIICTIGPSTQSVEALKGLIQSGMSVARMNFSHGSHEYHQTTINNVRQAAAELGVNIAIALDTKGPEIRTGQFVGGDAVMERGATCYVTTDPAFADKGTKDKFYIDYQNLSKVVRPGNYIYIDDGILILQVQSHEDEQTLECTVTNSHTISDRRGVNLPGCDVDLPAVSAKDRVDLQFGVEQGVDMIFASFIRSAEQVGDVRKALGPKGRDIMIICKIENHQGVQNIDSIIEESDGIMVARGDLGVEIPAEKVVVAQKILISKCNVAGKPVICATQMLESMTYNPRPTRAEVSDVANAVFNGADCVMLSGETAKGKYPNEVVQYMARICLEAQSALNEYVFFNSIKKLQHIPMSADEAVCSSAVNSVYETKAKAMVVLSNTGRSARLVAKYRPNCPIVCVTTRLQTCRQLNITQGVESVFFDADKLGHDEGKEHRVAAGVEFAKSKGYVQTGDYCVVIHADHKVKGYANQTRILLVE
#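 Purified LmPK (0.1 nM) converted ADP (0.1 mM) to ATP with PEP (0.5 mM) in imidazole buffer pH 7.2 with KCl and MgCl2, 1 h at room temperature. ATP was read by Kinase-Glo luminescence; data normalized to uninhibited and no-enzyme controls.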
# Cycloheximide cs: affects cycloheximide protein synthesis inhibition readout, counter-screen | cell reporter, cycloheximide protein synthesis inhibition counterscreen | max response, % | 300,000 tested, 12% active; in the data active = max response mostly above about 13%, no sharp cut-off; inactive = mostly below about 14%; also: read at 38.3 µM for the half of the compounds with a filed dose; 0% is about no effect
# Pf growth 48h: inhibits P. falciparum growth in the first generation, 48 h. P. falciparum luciferase growth in erythrocytes, 48 h. Potency, µM (highest dose often 28.7 µM), inactives show top-dose activity change, negative = inhibition, usual class: inhibitors. 310,000 tested, 5.9% active. AID 504832; also: potency is read from the fitted curve at half-maximal effect; % is scaled to controls: 0 for no effect and ±100 for the full control effect
#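 Read-out is firefly luciferase luminescence from an integrated reporter in P. falciparum, so falling signal marks reduced parasite growth. Infected erythrocytes were at 2% hematocrit and 0.1% parasitemia (final) in Albumax-supplemented RPMI 1640.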
# Pf growth 96h: inhibits malaria parasite growth, 96 h; P. falciparum luciferase reporter growth, 96 h; AID 504834; 320,000 tested, 6.9% active; Potency, µM (series often up to 28.7 µM), for the others: top-dose activity change, negative = inhibition, usual class: inhibitors; also: potency is read from the fitted curve at half-maximal effect; % is scaled to controls: 0 for no effect and ±100 for the full control effect
#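 Parasite growth measured via integrated firefly luciferase reporter in P. falciparum. Infected erythrocytes at 2% hematocrit, 0.05% parasitemia final were treated 96 hours at 37 C under 5% CO2, and luminescence was read.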
# Shiga toxin inh: blocks Shiga toxin action in Vero cells | Vero cells, Shiga toxin protein synthesis inhibition reporter | inhibition, % at 38.7 µM | 290,000 tested, 9.2% active; in the data active = inhibition mostly above about 28%, no sharp cut-off; inactive = mostly below about 43%; also: 0% is about no effect
# * = called active by the depositor; ? = inconclusive; nt = not tested or not shown; [ ] = remark or other dose. Unless noted, calls follow the shape of the dose curve; as a rule, active = well fitted inhibition curve with a large enough effect; inconclusive = small, poorly fitted or top-dose-only effect, or another doubt; inactive = no such curve, though single readings can be large or run the other way.
SMILES,LmPK inh,Cycloheximide cs,Pf growth 48h,Pf growth 96h,Shiga toxin inh
Cc1ccc(C(=O)OC(C(=O)O)C(OC(=O)c2ccc(C)cc2)C(=O)O)cc1 (configuration not stated),nt,nt,?,-14%,nt
Cc1csc2nc(O)c(C(=O)NCCC3=CCCCC3)c(=O)n12,nt,nt,10µM*,?,nt
O=C(CCn1c(=O)oc2ccccc21)N1CCC2(CC1)OCCO2,6%,14*,-7%,4%,19
Cc1cc(CNC(=O)c2cc(-c3ccccc3)nc3ccccc23)nn1C,3%,-2,-12%,1%,-12
O=C(NCc1cccnc1)c1ccc(COc2ccccc2Cl)cc1,1%,10,36%,13%[5.75 µM],63
CCN(CC)c1ccc2cc(-c3nc4ccccc4n3C)c(=O)oc2c1,17%,37*,nt,43%,80*
Cc1nc(NC(=O)c2csc3ccccc23)sc1C,-1%,39*,-53%,nt,123*
COc1ccc(N(CC(=O)NCc2ccccc2OC)S(=O)(=O)c2ccc(C)cc2)cc1Cl,-5%,5,?,29%,-30
O=C(O)/C=C/C(=O)NC1CCCCC1,1%,-3,10%,-3%,-10
COc1ccccc1NC(=O)Cn1nc(C(F)(F)F)c2c1CCCC2,2%,-3,14%,2.1µM*,3
Cc1cc(C)cc(C(=O)OCC(=O)NC(=O)NC2CCCC2)c1,nt,nt,?,32%,nt
CC(O)(CS(=O)(=O)Cc1ccccc1)c1ccccc1 (configuration not stated),1%,5,-23%[0.00184 µM],?,-5
CCc1ccccc1NC(=S)N(Cc1cccnc1)Cc1ccco1,-4%,-3,?,8.3µM*,-7
COc1ccc(N2CCc3c(C)nc4c(OC)cc(OC)cc4c32)c(OC)c1,7%,-2,?,15µM*,-14
CC(=O)Oc1ccc(-c2cccc(C(=O)N(C)c3ccc(O)cc3)c2)cc1,0%,-4,?,11%,-5
COc1ccccc1NC(=S)N(Cc1cccs1)C1CCCC1,-6%,-3,-17%,?,-11
COc1ccc2ccccc2c1/C=N/Nc1cccc(C(=O)O)c1,-6%,72*,65%,7%,134*
Cc1ccc(NC(=O)C2(S(=O)(=O)c3ccc(Cl)cc3)CC2)cc1,-1%,-4,7%,43%,-10
CC(C)NC(=O)CN1C(=O)c2cccc3cccc1c23,10%,-1,?,23%,5
Cn1nc(-c2ccc(Cl)cc2)cc1NC(=O)Nc1ccccc1,0%,31*,55%,105%,66*
O=C(Nc1cccnc1)c1ccc(COc2ccccc2Br)cc1,-6%,24*,?,-3%,32
c1ccc2[nH]c(SCc3cn4ccccc4n3)nc2c1,-2%,20*,?,18%,54*
COc1ccc(OCCOc2ccc(C)nc2[N+](=O)[O-])cc1,0%,49*,157%,110%,93*
CC(=O)NN1C(=O)/C(=C2/Sc3ccc(Cl)cc3N2C)SC1=S,3%,-4,47%,8%,-9
COc1ccc(NC(=O)c2ccc(Cl)c(S(=O)(=O)N3CC(C)OC(C)C3)c2)cn1 (configuration not stated),nt,nt,8.3µM*,10µM*,nt
Cc1nn(-c2ccccc2)c(C)c1/C=C1\C(=O)N(C)C(=S)N1C,3%,16,?,2%,-9
CCCCCc1ccc(CC(=O)Nn2c(C)nc3ccccc3c2=O)cc1,7%,-1,nt,7%,14
COc1ccc2c3c([nH]c2c1)[C@H]1C[C@H]2[C@H](C[C@@H](O)[C@H](OC)[C@H]2C(=O)O)CN1CC3,nt,nt,-17%,-21%,nt
CCCN1CCN(CCCNC(=O)c2ccc3nc(N4CCCCC4)sc3c2)CC1,-1%,13*,3%,?,19
